Experimental data as given in PubChem BioAssay (NCATS).
Results filed as inconclusive are left out. Active and inactive are the calls of the source. Calls follow the shape of the dose curve; as a rule, active = well fitted inhibition curve with a large enough effect; inconclusive = small, poorly fitted or top-dose-only effect; inactive = flat fitted curve, though single readings scatter.

Key:
Test in all cases: Cytotoxic Profiling of Annotated Libraries Using Quantitative High-Throughput Screening (AID 1296008); also: nearly all actives have a fitted effect of over 60% in size
Details in all cases: Five cell lines viability, CellTiter-Glo ATP luminescence, 48-72 h; max response: hits give low values
CRL-7250 = normal cell line; test system: CRL-7250
How it was run: (§1)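 Cytotoxicity was measured as CellTiter-Glo ATP luminescence, read after 10 min at room temperature. Compound treatment of the cells lasted 48 or 72 hr at 37 degrees Celsius in a qHTS format.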

HEK293 = test system: HEK293
How it was run: as §1

HaCat = test system: HaCat
How it was run: as §1

KB-3-1 = test system: KB-3-1
How it was run: as §1

NIH3T3 = test system: NIH3T3
How it was run: as §1
% is scaled to controls: 0 for no effect and ±100 for the full control effect; potency is read from the fitted curve at half-maximal effect.

CC1(C=O)CC[C@]2(C(=O)O[C@@H]3O[C@H](CO)[C@@H](O)[C@H](O)[C@H]3O)CC[C@]3(C)C(=CCC4[C@@]5(C)C[C@H](O)[C@H](O[C@@H]6OC[C@@H](O)[C@H](O)[C@H]6O)[C@@](C)(CO)C5CC[C@]43C)C2C1 (stereo not given in full)
inactive: max response (CRL-7250) -5.25% | max response (HEK293) -6.07% | max response (HaCat) -0.307% | outcome (KB-3-1) | max response (NIH3T3) -1.18%

O=S(=O)(NC1CCC(c2cc(F)ccc2F)(S(=O)(=O)c2ccc(Cl)cc2)CC1)C(F)(F)F (stereo not given)
inactive: outcome (CRL-7250) | max response (HEK293) -4.12% | max response (HaCat) -23.1% | max response (KB-3-1) 5.9% | max response (NIH3T3) -17.1%

O=C(Nc1ccccc1)N1CCN(Cc2ccc3ccccc3n2)CC1
inactive: outcome (CRL-7250) | max response (HEK293) -11% | max response (HaCat) -4.72% | max response (KB-3-1) -4.71% | max response (NIH3T3) 1.66%

CC(=O)c1c(O)cc(O[C@@H]2O[C@H](CO)[C@@H](O)[C@H](O)[C@H]2O)cc1O
inactive: max response (CRL-7250) -2.16% | max response (HEK293) 1.76% | max response (HaCat) -1.69% | outcome (KB-3-1) | max response (NIH3T3) 1.77%

CC(C)C(C(=O)N(C)C(C)C(N)=O)N(C)C(=O)C1CCCN1C(=O)/C=C/C=C/C(O)C(C)O (stereo not given)
inactive: outcome (CRL-7250) | max response (HEK293) 4.88% | max response (HaCat) -10.3% | max response (KB-3-1) 7.9% | max response (NIH3T3) 2.29%

CC1=CC(=O)CC(C)(C)C1/C=C/C(C)O[C@@H]1O[C@H](CO)[C@@H](O)[C@H](O)[C@H]1O[C@@H]1OC[C@](O)(CO)[C@H]1O (stereo not given in full)
inactive: max response (CRL-7250) -0.149% | max response (HEK293) 1.02% | max response (HaCat) 4.57% | max response (KB-3-1) 2.75% | max response (NIH3T3) 3.26%

CC1=CCC(C(C)(C)O[C@@H]2O[C@H](CO[C@@H]3O[C@@H](C)[C@H](O)[C@@H](O)[C@H]3O)[C@@H](O)[C@H](O)[C@H]2O)CC1 (stereo not given in full)
inactive: max response (CRL-7250) -8.36% | max response (HEK293) 2.02% | max response (HaCat) 1.99% | outcome (KB-3-1) | max response (NIH3T3) 2.56%

C=C1C[C@]23C[C@H]1[C@@H](O)C[C@H]2[C@@]12C=C[C@H](O)[C@@](C)(C(=O)O1)[C@H]2[C@@H]3C(=O)O
inactive: max response (CRL-7250) 0.0204% | max response (HEK293) -1.36% | max response (HaCat) -32.5% | max response (KB-3-1) -2.31% | max response (NIH3T3) 0.227%

CC(=O)O[C@@H]1c2c(C)coc2C(=O)[C@@]23O[C@@H]2CC[C@H](C)[C@@]13C
inactive: max response (CRL-7250) 3.98% | max response (HEK293) 2.56% | max response (HaCat) -14.6% | max response (KB-3-1) 9.51% | max response (NIH3T3) 4.3%

O=S(=O)(c1ccc(S(=O)(=O)n2cnc3ccccc32)cc1)N1CCCCCC1
inactive: max response (CRL-7250) -2.18% | max response (HEK293) -10.3% | max response (HaCat) -9.6% | max response (KB-3-1) 6.01% | max response (NIH3T3) -4.79%

O=C(NCc1ccccn1)Nc1nnc(-c2ccco2)o1
inactive: max response (CRL-7250) 0.451% | max response (HEK293) -0.62% | max response (HaCat) 1.95% | max response (KB-3-1) 3.97% | max response (NIH3T3) 3.06%

C1CCC[C@H]2CCCN3CC[C@@H](CCCCCC[C@@H]4CCCN5CC[C@@H](CC1)O[C@@H]45)O[C@@H]23
inactive: max response (CRL-7250) 0.135% | max response (HEK293) 4.46% | max response (HaCat) -0.73% | max response (KB-3-1) 8.9% | max response (NIH3T3) 2.62%

C=C1CCC2C(C)(C(=O)O)CCCC2(C)C1CC/C(=C\CO)CO (stereo not given)
inactive: max response (CRL-7250) 0.544% | max response (HEK293) 2.54% | max response (HaCat) -8.15% | max response (KB-3-1) 8.33% | max response (NIH3T3) 3.98%

CC(C)=CCCC1(C)C=Cc2c(c(C)cc3c2[nH]c2ccccc23)O1 (stereo not given)
inactive: max response (CRL-7250) -19.1% | max response (HEK293) -24.1% | max response (HaCat) 3.9% | max response (KB-3-1) 6.53% | max response (NIH3T3) -4.99%

CC(C)CC(=O)OC1OC=C(CO[C@@H]2O[C@H](CO)[C@@H](O)[C@H](O)[C@H]2O)C2CC(O)C(O)(CO)C12 (stereo not given in full)
inactive: max response (CRL-7250) 3.01% | max response (HEK293) -1.23% | max response (HaCat) -4.52% | max response (KB-3-1) 2.5% | max response (NIH3T3) -2.63%

CC(C)(O[C@@H]1O[C@H](CO)[C@@H](O)[C@H](O)[C@H]1O)C(OC(=O)/C=C\c1ccc(O)cc1)C(=O)OCc1ccc(O[C@@H]2O[C@H](CO)[C@@H](O)[C@H](O)[C@H]2O)cc1 (stereo not given in full)
inactive: max response (CRL-7250) -12.2% | max response (HEK293) -30.7% | max response (HaCat) -19.6% | outcome (KB-3-1) | max response (NIH3T3) -27.1%

CC(C)C(NC(=O)c1ccc2ccccc2n1)C(=O)NC(CC(=O)O)C(=O)COc1c(F)cccc1F (stereo not given)
inactive: max response (CRL-7250) -6.89% | max response (HEK293) -1.52% | max response (HaCat) -3.62% | max response (KB-3-1) 2.53% | max response (NIH3T3) -0.522%

C[C@@H]1CC[C@]2(C(=O)O)CC[C@]3(C)C(=CCC4[C@@]5(C)C[C@@H](O)[C@H](O)[C@@](C)(CO)C5CC[C@]43C)C2[C@]1(C)O (stereo not given in full)
inactive: max response (CRL-7250) -3.26% | max response (HEK293) -12.2% | max response (HaCat) 4.14% | max response (KB-3-1) 2.17% | max response (NIH3T3) -6.81%

COc1c2c(cc3c1-c1c(cc4c(c1OC)OCO4)CC(C)C(C)C3)OCO2 (stereo not given)
inactive: max response (CRL-7250) 1.23% | max response (HEK293) -21.6% | max response (HaCat) -1.94% | max response (KB-3-1) -8.19% | max response (NIH3T3) -11.8%

O=C(O)c1cc(I)ccc1NC(=O)[C@H](Cc1ccccc1)NCc1ccccc1
inactive: max response (CRL-7250) -2.69% | max response (HEK293) -1.33% | max response (HaCat) -2.36% | max response (KB-3-1) -0.475% | max response (NIH3T3) 1.92%

C=CCC1=C[C@]2(OC)[C@H](C)[C@@H](c3ccc(O)c(OC)c3)O[C@]2(OC)CC1=O
inactive: max response (CRL-7250) -0.729% | max response (HEK293) 0.3% | max response (HaCat) 3.92% | max response (KB-3-1) 5.23% | max response (NIH3T3) 0.772%

C=C1CCC2C(C(C)(C)O)CCC2(C)CC(O)C(=C)CCC1O (stereo not given)
inactive: max response (CRL-7250) -17.3% | max response (HEK293) 2.07% | max response (HaCat) -2.57% | max response (KB-3-1) 2.13% | max response (NIH3T3) -9.68%

Cc1ccc(NC(=O)C(=O)NC2CC(C)(C)NC(C)(C)C2)cc1
inactive: outcome (CRL-7250) | max response (HEK293) 1.35% | max response (HaCat) -22.4% | max response (KB-3-1) -0.25% | max response (NIH3T3) -7%

CC1=CC(=O)CC2C1(O)CCC(C)C21CC(c2ccoc2)OC1=O (stereo not given)
inactive: max response (CRL-7250) -9.3% | max response (HEK293) -14.1% | max response (HaCat) -50.8% | max response (KB-3-1) -1.68% | max response (NIH3T3) -0.573%

CC1COC(Nc2ccc3ncnc(Nc4ccc(OCc5nccs5)c(Cl)c4)c3c2)=N1 (stereo not given)
inactive: max response (KB-3-1) -8.52% | max response (NIH3T3) 3.7%
active: Potency (CRL-7250) 9200 nM | Potency (HEK293) 11600 nM | Potency (HaCat) 1840 nM

Cn1nc(C(C)(C)C)cc1C(=O)NC(Cc1cccc(Cl)c1)C(=O)NCC#N (stereo not given)
inactive: outcome (CRL-7250) | max response (HEK293) -17.2% | max response (HaCat) -59.1% | max response (KB-3-1) 1.87% | max response (NIH3T3) 0.163%

C#CCN(Cc1cc2c(=O)n(C)c(CN3CCN(C)CC3)nc2cc1Cl)c1ccc(C(=O)NCc2cccnc2)cc1
active: Potency (CRL-7250) 8.2 nM | Potency (HaCat) 7.3 nM | Potency (KB-3-1) 41.1 nM
inactive: max response (HEK293) -130% | max response (NIH3T3) -114%

CCOC(=O)c1cc(C#N)c(N2CCC(C(=O)NS(=O)(=O)Cc3ccccc3)CC2)nc1C
inactive: outcome (CRL-7250) | max response (HEK293) -0.212% | max response (HaCat) 2.62% | outcome (KB-3-1) | max response (NIH3T3) 4.98%

CCOCc1nc2c(N)nc3ccccc3c2n1CC(C)(C)O
inactive: max response (CRL-7250) -6.16% | max response (HEK293) -5.94% | max response (HaCat) 3.85% | max response (KB-3-1) -7.57% | max response (NIH3T3) -2.04%

COc1ccc(CC2NCCc3c2[nH]c2ccc(C)cc32)cc1OC (stereo not given)
inactive: max response (CRL-7250) -17.7% | max response (HaCat) -6.85% | max response (KB-3-1) -15.3% | max response (NIH3T3) -1.6%
active: Potency (HEK293) 10300 nM

COc1ccc(CNC(=O)c2cc(-c3cncc(C)c3)ncc2-c2nccs2)nc1OC
inactive: outcome (CRL-7250) | max response (HEK293) -57.9% | max response (HaCat) -36.2% | outcome (KB-3-1) | max response (NIH3T3) -26.3%

OC[C@H]1O[C@@H](Oc2ccccc2)[C@H](O)[C@@H](O)[C@@H]1O
inactive: outcome (CRL-7250) | max response (HEK293) 0.0932% | max response (HaCat) 3.54% | outcome (KB-3-1) | max response (NIH3T3) -2.04%

C[C@@H]1O[C@@H](OC[C@H]2O[C@@H](Oc3cc(O)cc4c3C(=O)C(O)(Cc3ccc(O)cc3)O4)[C@H](O)[C@@H](O)[C@@H]2O)[C@H](O)[C@H](O)[C@H]1O (stereo not given in full)
inactive: max response (CRL-7250) 3.09% | max response (HEK293) 1.44% | max response (HaCat) -8.78% | max response (KB-3-1) 8.25% | max response (NIH3T3) 2.04%

CCCN1CCN(c2ccc(C(=O)NC3(C(=O)NCC#N)CCCCC3)cc2)CC1
inactive: max response (CRL-7250) -0.563% | max response (HEK293) -5.14% | max response (HaCat) -5.96% | max response (KB-3-1) -7.48% | max response (NIH3T3) 1.62%

CC1=C(C(=O)O)/C(=C\CO[C@@H]2O[C@H](CO)[C@@H](O)[C@H](O)[C@H]2O)C(OC(=O)/C=C/c2ccc(O)cc2)C1 (stereo not given in full)
inactive: max response (CRL-7250) -18% | max response (HEK293) 0.858% | max response (HaCat) -26% | max response (KB-3-1) 8.61% | max response (NIH3T3) -19.1%

CC1=C2C3OC(=O)C(C)C3(O)CCC2(C)CCC1O (stereo not given)
inactive: max response (CRL-7250) -5.4% | max response (HEK293) -8.27% | max response (HaCat) -12.8% | max response (KB-3-1) 5.71% | max response (NIH3T3) -16.2%

CC1=C2C[C@H]3O[C@@]3(C)CCC3O[C@@]3(C)C[C@@]2(O)OC1=O (stereo not given in full)
inactive: outcome (CRL-7250) | max response (HEK293) -4.05% | max response (HaCat) -4.97% | outcome (KB-3-1) | max response (NIH3T3) 2.41%

COc1cc(/C=C/C(=O)O[C@H]2[C@H](O)[C@@H](CO)O[C@@]2(CO)O[C@H]2O[C@H](CO)[C@@H](O)[C@H](O)[C@H]2O)ccc1O
inactive: max response (CRL-7250) 3.83% | max response (HEK293) 0.588% | max response (HaCat) -4.81% | max response (KB-3-1) 1.78% | max response (NIH3T3) 1.81%
